Bst PK mod: pyruvate kinase (B. stearothermophilus) modulation; purified pyruvate kinase, luminescence ATP production; ribose 5-phosphate activator present at AC10; Potency, µM; 51,000 compounds, 1.2% hits; AID 361; in the data active = potency below about 11 µM; inconclusive = mostly about 12 µM to 25 µM;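 the screen sought inhibitors and activators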;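 note: potency is the fitted concentration of half-maximal effect; scaled between full activation by ribose 5 phosphate and full inhibition by luteolin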
USP2a inhib: inhibitors of human ubiquitin-specific protease USP2a; Potency, µM (titrated, usually from 38.3 µM), for the others: at the highest dose activity change, negative = inhibition, most hits filed as inhibitors; AID 927; O75604; 60,000 compounds, 0.1% hits; USP2a enzymatic assay, qHTS inhibition; note: potency is the fitted concentration of half-maximal effect; nearly all actives have a fitted effect of over 60% in size
Target sequence (O75604 whole entry, looked up): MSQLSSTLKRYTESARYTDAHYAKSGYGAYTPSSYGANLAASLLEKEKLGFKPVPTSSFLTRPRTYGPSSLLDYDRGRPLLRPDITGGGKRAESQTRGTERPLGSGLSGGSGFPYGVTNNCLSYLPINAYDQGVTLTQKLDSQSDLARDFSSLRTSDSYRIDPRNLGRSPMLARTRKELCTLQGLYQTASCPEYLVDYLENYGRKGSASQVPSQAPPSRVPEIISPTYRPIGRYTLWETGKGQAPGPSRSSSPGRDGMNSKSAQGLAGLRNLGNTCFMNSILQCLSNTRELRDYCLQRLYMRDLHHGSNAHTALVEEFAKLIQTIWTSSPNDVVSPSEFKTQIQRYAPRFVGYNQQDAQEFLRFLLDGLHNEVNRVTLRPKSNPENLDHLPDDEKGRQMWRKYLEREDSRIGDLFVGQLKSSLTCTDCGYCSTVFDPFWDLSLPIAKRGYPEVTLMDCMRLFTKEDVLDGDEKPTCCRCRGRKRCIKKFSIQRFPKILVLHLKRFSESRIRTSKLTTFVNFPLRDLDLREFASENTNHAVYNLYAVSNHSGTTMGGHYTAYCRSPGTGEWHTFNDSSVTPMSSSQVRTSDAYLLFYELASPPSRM
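20 nM USP2 core + cpd, 30 min RT; add 20 nM Ub-PLA2/20 uM NBD C6-HPC; read Ex460/Em535 at 0 h and 2.5 h. Normalized to NEM; qHTS curve fit/classification.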
HBB splice mod: modulators of hemoglobin beta chain splicing; AID 925; Potency, µM (top dose mostly 46.1 µM), for inactives: at the top dose activation, usual class: activators; HBB splicing reporter cell assay, activation; EGFP reporter with mutant IVS2-654 intron; response scale: normalised to 500 nM splice-correcting PNA; 65,000 compounds, 0.06% hits; note: potency is the fitted concentration of half-maximal effect; 0% is about no effect
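HeLa cells stably expressing EGFP interrupted by mutant beta-globin intron 2 (IVS2-654), 500/well in 2% FCS. Treated with compound for 2 days at 37C. Splicing correction scored as total well GFP intensity (488 nm excitation, 500-520 nm emission); 500 nM antisense PNA served as control.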
UbGFP stabilizer: inhibits proteasome, raising ubiquitin-GFP reporter fluorescence. Ubiquitin-GFP reporter cells, proteasome inhibition, GFP fluorescence; response scale: untreated = 0%, 10 µM MG-132 = 100%. Potency, µM (series often up to 45.9 µM), without a hit: top-dose activation (GFP accumulation), actives largely listed as activators. 67,000 tested, under 10 active; active = well fitted activation curve with a large enough effect, not every such curve was filed as active; inconclusive = small, poorly fitted or top-dose-only effect, or another doubt; inactive = no such curve, though single readings can be large or run the other way; note: potency is the fitted concentration of half-maximal effect
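U2OS cells expressing ubiquitin(G76V)-GFP, seeded overnight in 0.5% FBS medium, then treated 4 hr at 37 C across 46 uM to 2.9 nM. GFP-positive cells counted by laser cytometry (488 ex/515 em); %activity scaled between basal and 10 uM MG-132.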
Epigenetic mod: derepresses silenced GFP locus in mouse C127i cells; mouse C127i GFP locus derepression, cytometry, 30 h; AID 597; 68,000 compounds, 0.09% hits; Potency, µM (top dose mostly 46.1 µM), for the others: at the top dose GFP derepression (activation); note: % of control where 0% means no effect
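Derepression screen: silenced CMV-GFP reporter in murine C127i cells, 30 h compound incubation at 37 C, washed cells imaged by laser-scanning cytometer to enumerate GFP-expressing objects of 20 to 120 um.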
Hsp90 Hop PPI: changes Hsp90-Hop TPR2A binding signal, up or down; AlphaScreen TPR2A-His6 binding biotin-Hsp90 C-terminal peptide; Potency, µM (doses to about 57 µM), without a hit: at the top dose activity change, negative = inhibition; 71,000 compounds, 0.44% hits; AID 595; active = well fitted curve in either direction with a large enough effect; inconclusive = small, poorly fitted or top-dose-only effect, or another doubt; note: potency is the fitted concentration of half-maximal effect; % is set by controls: 0 for no effect and ±100 for the full control effect
Numbers without * were called inactive; i = inactive; u = inconclusive; x = not tested or not shown; [ ] = dose if it differs, or a comment. Shown are actives, neighbours in structure and some others; about 1.3% of the full set was active somewhere. Unless noted, calls come from the whole dose curve; as a rule, active = well fitted curve in the direction sought with a large enough effect; inconclusive = small, poorly fitted or top-dose-only effect, or another doubt; inactive = no such curve, though single readings can be large; an effect the other way counts as inactive or inconclusive.

SMILES	Bst PK mod	USP2a inhib	HBB splice mod	UbGFP stabilizer	Epigenetic mod	Hsp90 Hop PPI
COc1cc(-c2nc(-c3ccccn3)no2)cc(OC)c1OC	x	3%[7.66 µM]	-5%[0.0738 µM]	0%[9.17 µM]	-2%	-12%[11 µM]
Cc1nc(/N=C(\N)Nc2ccccc2)nc2ccccc12	9.3*	x	x	x	0%[20.6 µM]	x
CNCC[C@H](Oc1ccccc1C)c1ccccc1	x	-4%	1%	5%	-2%	1%
Cc1cc2n(n1)C(c1ccco1)Nc1ccccc1-2 (stereo not given)	9.5*	18%	0%	-10%	0%	11%
O=C(NC1=NCCS1)C1COc2ccccc2O1 (stereo not given)	4.3*	4%	-1%	4%	4%	-8%
O=C(CCN1C(=O)c2ccccc2C1=O)Nc1ccc(-c2cn3ccsc3n2)cc1	>57	5%	0%[57.5 µM]	0%	4%	-4%
CC(=O)[C@@]1(O)CC[C@@H]2[C@@H]3CCC4=CC(=O)CC[C@@]4(C)[C@H]3CC[C@]21C	x	9%	0%	2%	-3%	0%
Clc1cccc(-c2nc(-c3ccccn3)no2)c1	3.3*	4%	0%	-7%	0%	3%
c1ccc2c(c1)-c1cccc3c1c-2cc1ccccc13	x	x	0%	x	x	5µM*
CC(C)(C)n1ncc2c(=O)n(CC(=O)Nc3ccc(Cl)cc3)cnc21	>57	11%	1%	4%	1%	-4%
Cc1cc(NCCCn2ccnc2)n2ncc(-c3ccccc3)c2n1	2*	15%	4%[1.84 µM]	13%	0%	-5%
Cc1nnc(C)n1/N=C/c1ccc2c(c1)OCCO2	>57	-3%	0%[57.5 µM]	0%	-2%	3%
O=C1c2ccccc2S(=O)(=O)N1CC(O)Cn1ccc2ccccc21 (stereo not given)	>57	22%	-3%	2%	4%	3%
COCCn1c(=O)cnc2cnc(Nc3cccc(OC)c3)nc21	x	2%	3%	16%	3%[9.22 µM]	-2%
C=C1CC[C@H]2C(C)(C)[C@H](O)CC[C@]2(C)[C@@H]1COc1ccc2ccc(=O)oc2c1	x	x	x	2%	-2%[9.22 µM]	-2%
O=c1oc2c(CN3CCCCC3)c(O)ccc2cc1-c1nc2ccccc2[nH]1	x	79%	3%[0.369 µM]	x	0%	8%
c1cn2cc(-c3ccc4c(c3)OCO4)nc2s1	8.9*	-10%	-1%	-3%	0%	-4%
Cc1ccc(S(=O)(=O)O[C@H]2C[C@@H](C(C)(C)C)CC[C@@H]2c2ccccc2)cc1	x	x	1%[9.22 µM]	-5%[9.17 µM]	9%[9.22 µM]	7%[11 µM]
COc1ccc2nc(-c3ccccc3)[nH]c2c1	6*	6%	0%	4%	2%	-2%
c1csc(-c2nnc3ccccn23)c1	7*	-3%	2%	7%	3%	-1%
COc1ccc(-c2nc(-c3ccc(Br)cc3)no2)c(OC)c1	6.3*	5%	0%	7%	1%	12%
N#CC(C(=O)NCc1ccccc1)c1nc2ccccc2nc1N1CCCC1 (stereo not given)	>57	8%	10µM*	12%	u	0%
Cc1sc2nc3c4ccccc4c(NCc4ccco4)nn3c(=O)c2c1C	2*	34%	u	0%	1%	-2%
Nc1ccc(-c2nc3ccc(-c4nc5ccc(N)cc5[nH]4)cc3[nH]2)cc1	x	25µM*	x	x	x	x
CN=c1scc(C)n1/N=C/c1ccc2c(c1)OCO2	3.2*	7%	-2%	-4%	1%	u
SMILES	Bst PK mod	USP2a inhib	HBB splice mod	UbGFP stabilizer	Epigenetic mod	Hsp90 Hop PPI
N#Cc1c(N)n[nH]c1-c1cc2c([nH]1)CCCC2	6.3*	1%	x	3%	3%	-12%
COc1cc(NC(=O)CN2c3cccc4cccc(c34)S2(=O)=O)cc(OC)c1OC	0.81*	35%	1%	-6%	-2%	-5%
C[C@@]12CCC(=O)C=C1CC[C@@H]1[C@@H]2[C@H](O)C[C@]2(C)[C@@H]1CC[C@]2(O)C(=O)COC(=O)CCC(=O)O	x	-2%	2%	0%	-1%	-7%
CCN(CC)C(=O)Sc1cccc2cccnc12	>11	x	0%[57.5 µM]	0%	1%	-3%
CN(C)/C=N/c1sc2c(c1C#N)CCC2	>57	-2%	1%[57.5 µM]	4%	9%	-3%
Nn1c(-c2ccccn2)nnc1-c1ccccn1	>57	-2%	0%	3%	4%	u
Cc1nc2cnc(N(C)C)nc2n(Cc2cccs2)c1=O	x	37%	1%	-8%	0%[9.22 µM]	7%
CNc1ncnc2c1ncn2[C@H]1C[C@@H](OP(=O)(O)O)[C@H](COP(=O)(O)O)O1	x	2%	0%	-5%	0%	-18%
Cn1cc(C2NC(=O)c3c(sc4c3CCCC4)N2)c2ccccc21 (stereo not given)	x	x	0%	10%	-2%	-9%
CN1CCN(C(=O)c2cccc(COc3cc(Cl)ccc3Cl)c2)CC1	>57	26%	-1%	0%	10%	-5%
Cc1ccc(C(=O)Nc2ccc(Cl)cn2)cc1	9.1*	-1%	-1%	-2%	0%	6%
Cc1ccc(C(C(=O)NC2CCCC2)N(C(=O)c2csnn2)C2CCCC2)o1 (stereo not given)	>57	14%	x	4%	-3%	2%
Cn1c(CSCc2ccc(F)cc2)nnc1SCC(=O)Nc1nccs1	>57	-2%	4%	5%	6%	-7%
c1ccc2c(c1)CCC[C@H]2C1=NCCN1	x	0%	2%	-5%	-1%	-2%
Oc1ccc(/C=C/c2cc(O)cc(O)c2)cc1	3.7*	x	-1%	x	-2%[20.6 µM]	-2%
Oc1ccc(Nc2nc(-c3ccc(Cl)cc3)cs2)cc1	x	x	0%	x	x	x
CCn1cc(C(=O)O)c(=O)c2ccc(Cc3ccccc3)nc21	x	x	-1%	6%	-1%	-11%
O=c1c(-c2ccccc2)nc2cnc(N3CCOCC3)nc2n1CCc1ccccc1	x	61%	3%	1%	-6%[9.22 µM]	5µM*
CN(C)c1ncc2nc(CCc3ccccc3)c(=O)n(Cc3cccs3)c2n1	x	69%	0%	5%	0%[9.22 µM]	25µM*
CC(C)(C)n1ncc2c(=O)n(Cc3ccc(Cl)cc3Cl)cnc21	2.9*	-4%	-1%	4%	1%	8%
O=C(COc1ccc2oc(-c3ccccc3)cc(=O)c2c1)NCc1ccco1	4.1*	4%	5%	-1%	3%	-3%
CCCn1nc(NC(=O)c2cccs2)c2cc3cc(OC)ccc3nc21	i	25%	0%[0.369 µM]	-3%	2%	u
C=C1CC[C@@H]2O[C@]2(C)CC[C@@H]2[C@H]1CC2(C)C	x	x	x	-2%	9%[9.22 µM]	-5%
